The results in this text go back to PubChem BioAssay AID488854 (National Center for Advancing Translational Sciences (NCATS), 2010).

“And” between values parts separate entries of the source, which are not always exact repeats. Identical values can stand only once. Records with an inconclusive call do not appear. A number with no mark means an inactive call. The source made the active and inactive calls. The call rests on the fitted dose curve; in most records, active means well fitted activation curve with a large enough effect; inconclusive means small, poorly fitted or top-dose-only effect; inactive means no such curve, though single readings can be large or run the other way.

Sequence of Lysosomal acid glucosylceramidase (Homo sapiens) (P04062 whole entry N409S): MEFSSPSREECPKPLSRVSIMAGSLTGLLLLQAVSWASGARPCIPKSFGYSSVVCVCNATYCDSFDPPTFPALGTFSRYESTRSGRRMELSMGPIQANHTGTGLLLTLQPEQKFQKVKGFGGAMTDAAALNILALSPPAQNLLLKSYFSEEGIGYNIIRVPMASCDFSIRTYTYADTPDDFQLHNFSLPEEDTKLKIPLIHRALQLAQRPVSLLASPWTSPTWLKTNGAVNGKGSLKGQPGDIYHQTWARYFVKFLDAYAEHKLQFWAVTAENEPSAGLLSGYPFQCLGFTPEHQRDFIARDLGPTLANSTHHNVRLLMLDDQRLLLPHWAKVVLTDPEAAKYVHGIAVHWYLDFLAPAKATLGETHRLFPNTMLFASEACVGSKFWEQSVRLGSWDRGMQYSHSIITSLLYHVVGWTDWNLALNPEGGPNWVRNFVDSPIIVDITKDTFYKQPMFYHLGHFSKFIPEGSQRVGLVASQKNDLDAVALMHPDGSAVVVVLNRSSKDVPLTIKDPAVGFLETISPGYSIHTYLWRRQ

The target of the assay is Lysosomal acid glucosylceramidase (Homo sapiens) (UniProt P04062). The experiment in a line: qHTS Assay for Inhibitors and Activators of N370S glucocerebrosidase as a Potential Chaperone Treatment of Gaucher Disease: Confirmation for Probe SAR. The following applies: N370S GC spleen homogenate, 4MU-glucoside fluorescence; series mostly up to 57.5 µM; activity change, positive = activation: at the top concentration. From the text:
NIH Chemical Genomics Center [NCGC] NIH Molecular Libraries Probe Production Centers Network [MLPCN] MLPCN Grant: MH086442-01 Assay Submitter (PI): Wei Zheng Glucocerebrosidase (GC) catalyzes the hydrolysis of beta-glucocerebroside to glucose and ceramide in lysosomes. Mutations in the glucocerebrosidase gene result in Gaucher disease, an autosomal recessive lysosomal storage disorder. Many of the mutations encountered in patients with Gaucher disease are missense alterations that may cause misfolding, decreased stability and/or mistrafficking of this lysosomal protein. […] These inhibitors include iminosugar analogs and three non-iminosugar inhibitors identified from a previous HTS of 62,000 compounds with the wild type recombinant enzyme. However, the enhancement of enzyme activity by the chaperone action of an enzyme inhibitor must be balanced against the direct inhibition of the enzyme. An enzyme activator could also function as a chaperone by binding to the enzyme and helping to correct its misfolding and mistrafficking. While activators for GC have not yet been identified, they may have better therapeutic potential than inhibitors. Therefore the discovery and development of chemical activators may provide a new strategy for the chaperone therapy. We have optimized a new assay using N370S mutant GC derived from the spleen of a Gaucher patient. […] In addition, the MLPCN compound library has expanded, which increases the chance of finding new and better probes.
NCGC Assay Protocol Summary: This is a fluorogenic enzyme assay with 4-methylumbelliferyl-beta-D-glucopyranoside as the substrate and N370S glucocerebrosidase from human spleen homogenate as the enzyme preparation. Upon the hydrolysis of this fluorogenic substrate, the resulting product, […] which can be detected by a standard fluorescence plate reader. Data were normalized to the controls for basal activity (without enzyme) and 100% activity (with enzyme). The AC50 values were determined from concentration-response data modeled with the standard Hill equation. Assay buffer: 50 mM citric acid (titrated with potassium phosphate to pH 5.0), 100 mM potassium chloride, 10 mM sodium chloride, 1 mM magnesium chloride, 0.01% Tween-20. 1536-well assay protocol: (1) Add 2 ul/well of spleen homogenate (27 ug final) (2) Add 23 nL compounds in DMSO solution. The final titration was 0.5 nM to 58 uM. (3) Add 2 ul of substrate (1 mM final) (4) Incubate at 37C for 40 min. (5) Add 2 ul stop solution (1M NaOH and 1M Glycine mixture, pH 10) (6) Detect the assay plate in a ViewLux plate reader (PerkinElmer) with Ex=365 nm and Em=440nm. Keywords: Glucocerebrosidase, beta-glucosidase, Gaucher Disease, pharmacological chaperone, chaperone therapy, high throughput screening, glucocerebrosidase inhibitor, MLSMR, MLSCN, NIH Roadmap, qHTS and NCGC
For `O=C(Nc1ccccc1Sc1ccccc1)c1cnn2c1NC(=C1CC1)C=C2C(F)F`, the Potency is 4.61 µM (active). Same read-out and setting: next, `O=C(Nc1ccc2c(c1)CCC2)c1cnn2c1NC(=C1CC1)C=C2C(F)F`: 3.98 µM (active). On to `Cc1cc(C)n2ncc(C(=O)NC(C)C)c2n1`, for which the “activity change, positive = activation” value was 28.6%. On to `CC(=O)c1cccc(NC(=O)c2cnn3c(C)cc(C)nc23)c1`, for which the Potency is 25.9 µM (active). Turning to `Cc1cccc(NC(=O)c2cnn3c(C)cc(C)nc23)c1`, the Potency is 3.66 µM (active).

Regarding `CC(=O)Nc1ccccc1NC(=O)c1cnn2c(C)cc(C)nc12`, the “activity change, positive = activation” value was 22.1%. For the molecule `COc1ccc(NC(=O)c2cnn3c(C)cc(C)nc23)cc1`, the Potency is 6.51 µM (active). Same read-out and setting: next, `Cc1cc(C)n2ncc(C(=O)NCc3ccccc3)c2n1`: 32.6 µM (active). As for `CNC(=O)c1cnn2c(C)cc(C)nc12`, the “activity change, positive = activation” value was 21.2%. The same measure, in the same setting: next, `Cc1cc(C)n2ncc(C(=O)N3CCCC3)c2n1`: 2.99%. For the molecule `COc1ccc(NC(=O)c2cnn3c(C)cc(C)nc23)cc1F`, the Potency was 0.819 µM (active). On the same count and under the same terms, next, `O=C(NC1CCCCC1)c1cnn2c1NC(=C1CC1)C=C2C(F)F`: 12.6 µM (active); `Cc1cc(C)n2ncc(C(=O)Nc3ccccc3Sc3ccccc3)c2n1`: 18.3 µM (active); `Cc1cc(C)n2ncc(C(=O)Nc3ccc4c(c3)CCC4)c2n1`: 3.26 µM (active). With `Cc1cc(C)n2ncc(C(=O)Nc3cccc(C(F)(F)F)c3)c2n1`, the Potency is 6.51 µM (active).

As for `Cc1cc(C)n2ncc(C(=O)Nc3ccc(C)c(C)c3)c2n1`, the Potency is 1.46 µM (active). Same read-out and setting: next, `Cc1cc(-c2ccccc2)nc2c(C(=O)Nc3ccc(Cl)c(Cl)c3)cnn12`: 6.51 µM (active).

As to `CCCCN(CCCNC(=S)NCCCc1cnc[nH]1)c1ccc(Br)cn1`, the “activity change, positive = activation” value was -105%.

With `Cc1cc(C)n2ncc(C(=O)NCC(C)C)c2n1`, the Potency is 25.9 µM (active). The same measure, in the same setting: next, `CCc1ccc(NC(=O)c2cnn3c(C)cc(-c4ccccc4)nc23)cc1`: 13 µM (active).

With `Cc1ccc(NC(=O)c2cnn3c(C)cc(C)nc23)c(C)c1`, the Potency is 10.3 µM (active). Take `OC[C@H]1CNC[C@@H](O)[C@@H]1O`: the “activity change, positive = activation” value is -96.6%. In the case of `Cc1cc(C)n2ncc(C(=O)Nc3ccccc3)c2n1`, the Potency is 5.17 µM (active). Turning to `C#Cc1ccc(NC(=O)c2cnn3c(C)cc(C)nc23)cc1`, the Potency was 0.366 µM (active). As to `CCc1ccc(NC(=O)c2cnn3c(C)cc(C)nc23)cc1`, the Potency was 4.11 µM (active). On the same count and under the same terms, as for `Cc1cc(C)n2ncc(C(=O)NCc3ccco3)c2n1`, the figure is 41.1 µM (active); as for `Cc1cc(C)n2ncc(C(=O)Nc3ccc4c(c3)OCO4)c2n1`, 6.51 µM (active); as for `Cc1cc(C)n2ncc(C(=O)NC3CCCCC3)c2n1`, 13 µM (active).

On to `Cc1cc(C)n2ncc(C(=O)NC3CCC(C(C)(C)C)CC3)c2n1` (stereo not given), for which the Potency is 8.19 µM (active) and 1.63 µM (active). Turning to `COc1ccc(NC(=O)c2cnn3c(-c4ccccc4)cc(C)nc23)cc1`, the “activity change, positive = activation” value was 18.3%.

`Cc1cc(-c2ccccc2)n2ncc(C(=O)Nc3ccccc3Sc3ccccc3)c2n1`: the “activity change, positive = activation” value was 5.28%.

`Cc1cc(C)n2ncc(C(=O)Nc3ccc(S(C)(=O)=O)cc3)c2n1`: the “activity change, positive = activation” value is 6.77%. Consider `Cc1cc(C)n2ncc(C(=O)Nc3cc(Cl)cc(Cl)c3)c2n1`, for which the Potency was 25.9 µM (active). Same read-out and setting: next, `Cc1cc(C)n2ncc(C(=O)Nc3ccccc3C)c2n1`: 16.3 µM (active); `Cc1cc(C)n2ncc(C(=O)Nc3ccc(Cl)c(Cl)c3)c2n1`: 3.66 µM (active); `Cc1cc(C)n2ncc(C(=O)Nc3ccc(Br)cc3)c2n1`: 2.31 µM (active). On the same count and under the same terms, as for `Cc1cc(-c2ccccc2)nc2c(C(=O)Nc3ccc4c(c3)CCC4)cnn12`, the figure is 8.19 µM (active); as for `C=C1C=C(C(F)F)n2ncc(C(=O)Nc3ccc(C(C)CC)cc3)c2N1` (stereo not given), 2.51 µM (active); as for `Cc1ccc(NC(=O)c2cnn3c(C)cc(C)nc23)cc1`, 3.26 µM (active). On to `Cc1cc(C)n2ncc(C(=O)Nc3cccc(C#N)c3)c2n1`, for which the “activity change, positive = activation” value was 5.97% [at 19 µM].
